Compound activity as filed in PubChem BioAssay.
Platelet DG rel: modulates dense granule release in human platelets; AID 1663; inhibition, %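 (compounds screened at 7.5 µM in platelet-rich plasma)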; actives 0.22% (n = 300,000); human platelet-rich plasma, SFLLRN dense granule ATP release, luminescence;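 active = mean replicate score, as percent of positive control, at or above 50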
GRK2 aptamer HTS: blocks RNA aptamer binding to human GRK2 | bead flow cytometry, FAM-aptamer displacement from GRK2 | inhibition of aptamer binding, % at 10 µM | P25098 | actives 0.59% (n = 330,000);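 active = inhibition of aptamer binding above 40%, roughly 3 SD of noise, on plates passing a quality check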;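 also: median bead fluorescence of bound FAM aptamer so fluorescent compounds give negative values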
beta cell repl: inducers of beta-cell replication in MIN6 cells; MIN6 cells proliferation, ATPlite luminescence, 48 h; cells starved in 0.2% serum; 100% = growth in 10% serum; proliferation, % at 10 µM; actives 0.29% (n = 330,000);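 active = compounds whose signal lies at least 3.5 SD above the mean of all wells on their plate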;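 also: 0% = DMSO-treated cells in low-serum medium and 100% = 10% serum control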
NTR1 ag: activates human neurotensin receptor 1. P30989. NTR1-U2OS beta-arrestin-GFP spot imaging, agonist mode. activation, % at 20 µM. actives 0.17% (n = 330,000). AID 493036;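 active = activation at or above 40% of the spot to cytoplasm intensity ratio, with at least 20 cells analyzed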;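 also: 0% = DMSO without peptide and 100% = 100 nM NTR1 peptide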
NTR1 ag conf: NTR1 (human) agonism, confirmed; shares compounds with NTR1 ag; NTR1-U2OS beta-arrestin-GFP translocation imaging; activation, % at 20 µM; actives 38% (n = 480); AID 504550;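 active = mean activation at 20 µM of at least 40%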;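 also: 0% = DMSO without peptide and 100% = 100 nM NTR1 peptide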
Active calls of the source: *; x = no result given. In the library only some 1.2% were active in any assay of this set; here they are far more common.

SMILES	Platelet DG rel	GRK2 aptamer HTS	beta cell repl	NTR1 ag	NTR1 ag conf
CN(C)S(=O)(=O)c1ccc(-c2csc(N/N=C/c3ccco3)n2)cc1	2	0	-5	71*	78*
Cn1cc([N+](=O)[O-])c(C(=O)Nc2nc(-c3ccc(Cl)cc3)cs2)n1	-3	2	-4	49*	71*
CC(=O)Nc1cccc(NC(=O)CS(=O)(=O)c2cn(CC(=O)N(C(C)C)C(C)C)c3ccccc23)c1	-4	1	0	0	x
Cc1cc(C)c(S(=O)(=O)NCC(=O)NCc2ccco2)c(C)c1	-4	1	-4	0	x
Nc1nc(N)c(C=Nc2ccc(Br)cc2)c(Nc2ccc(Br)cc2)n1	-1	0	-5	59*	32
CC(C)NC(=S)NNc1ncnc2sc3c(c12)CC(C)(C)OC3	2	1	0	4	x
CCCOC(=O)c1cccc(Nc2nc(-c3cccnc3)nc3ccccc23)c1	-5	0	-6	44*	44*
Cc1ccc(OCCN2CCN(c3nc(NCc4ccco4)c4ccccc4n3)CC2)cc1	-9	0	0	50*	32
O=C(Nc1ccc(Cl)cc1)c1nc[nH]c1C(=O)NCc1ccccc1	x	1	-7	50*	18
CCc1nc2ccccc2c(C(=O)OCC(=O)Nc2cccc(S(=O)(=O)N3CCOCC3)c2)c1C	-1	2	-5	60*	65*
O=C(COC(=O)C1CC(=O)N(Cc2ccccc2)C1)Nc1cccc([N+](=O)[O-])c1 (configuration not stated)	x	5	-2	-1	x
CC(=O)Nc1ccc(S(=O)(=O)N2CCCC(C(=O)O)C2)cc1 (configuration not stated)	-4	4	0	2	x
CC1(C)CC(=O)C(C(C2=C(O)CC(C)(C)CC2=O)c2ccc(Br)s2)C(=O)C1 (configuration not stated)	12	6	0	59*	45*
C[C@H](NC(=O)c1[nH]cnc1C(=O)Nc1ccc(Cl)cc1)c1ccccc1	x	0	-7	51*	20
Cc1cc(C)cc(OCC(O)CN2CCC(CN3C(=O)c4cccc5cccc(c45)C3=O)CC2)c1 (configuration not stated)	-3	0	-6	48*	58*
O=C(O)Cc1ccc(O)cc1	-5	0	2	0	x
CCOc1cc(/C=C2\C(=O)ON=C2C)ccc1OCc1ccccc1	9	1	-7	60*	84*
Cc1ccc(-c2nc(Nc3ccc(O)cc3)c3ccccc3n2)cc1	-2	1	-7	42*	37
Cc1ccc(NC2Sc3ccccc3NC2=O)cc1Cl (configuration not stated)	11	2	-6	51*	9
O=C(COC(=O)CN1C(=O)C2CCCCC2C1=O)NCc1ccc(Cl)cc1Cl (configuration not stated)	x	2	2	4	x
OC(CNCC(c1ccc(Cl)cc1Cl)c1c[nH]c2ccccc12)c1ccccc1 (configuration not stated)	-7	1	-7	59*	44*
CC1CC(C)CN(C(=O)C(Cc2ccccc2)NC(=O)c2ccccc2)C1 (configuration not stated)	-1	0	-4	1	x
CCC(CC)C(=O)N1CCN(Cc2nc3ccccc3c(=O)[nH]2)CC1	-3	0	2	3	x
COc1ccc(N2CCN(C(=O)COC(=O)COc3cc(C)cc(C)c3)CC2)cc1	0	1	5	1	x
O=[N+]([O-])c1ccc(-c2nc(Nc3cccc(O)c3)c3ccccc3n2)cc1	4	2	-5	56*	49*
SMILES	Platelet DG rel	GRK2 aptamer HTS	beta cell repl	NTR1 ag	NTR1 ag conf
O=C(CSc1nnc(Nc2ccccc2F)s1)NC1CCS(=O)(=O)C1 (configuration not stated)	x	0	-2	3	x
COCCCn1c(=NC(=O)c2ccccc2)c(C#N)cc2c(=O)n3cccc(C)c3nc21	-5	15	-6	50*	20
CC(C)c1nnc(NC(=O)c2ccc3ccccc3c2)s1	5	19	-4	45*	21
COc1ccc(-c2csc(N3CCN(c4cc(C)nc5ccccc45)CC3)n2)cc1OC	-11	0	-6	44*	42*
O=C(O)c1ccc(N2C(=O)CC(N3CCN(c4cccc(C(F)(F)F)c4)CC3)C2=O)cc1 (configuration not stated)	0	1	-1	-1	x
C/C(=N\NC(=O)c1ccc2ccccc2c1)c1cccs1	x	0	-4	0	x
Cc1ccc(-c2csc3ncnc(Sc4nnc(CN5CCCCCC5=O)o4)c23)cc1	-14	0	-6	49*	56*
